Laboratory results published in the supplement of paper PMC9023506.
Counter-ions that a name gives are not always drawn.

Tested on: Danio rerio larvae (5 dpf)
Test: optomotor response to blue moving lines, difference vs DMSO (percentage points (treated minus DMSO)); higher = more of the behaviour than the DMSO vehicle control
Settings: 10 µM; exposure time: 3 h pre-incubation + 3 h imaging
Procedure, shortened: (§1)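 Library drugs were diluted 1000× from DMSO stocks into egg water to reach 10 µM and applied to 5-dpf wild-type zebrafish larvae in 96-well ProxiPlates, 48 larvae per drug. The larvae stayed exposed for 3 h before imaging and for the 3 h of imaging at 28.5 °C. Behaviour scores, given in percentage points, are the treated mean minus the vehicle mean for movement and upper-half location.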

| SMILES | optomotor response to blue moving lines |
| --- | --- |
| C[C@]12CCC(=O)C=C1CC[C@@H]1[C@@H]2[C@@H](O)C[C@@]2(C)[C@H]1CC[C@]2(O)C(=O)CO [Hydrocortisone] | 8.43 |
| CN1CC[C@@H](NC(=O)Nc2ccc(C#N)cc2)C[C@@H]1c1nc2ccccc2[nH]1 | 3.76 |
| CC(C)c1nc(CN(C)C(=O)N[C@H](C(=O)N[C@@H](Cc2ccccc2)C[C@H](O)[C@H](Cc2ccccc2)NC(=O)OCc2cncs2)C(C)C)cs1 [Ritonavir] | -11.8 |
| COCCc1ccc(OCC(O)CNC(C)C)cc1 (centres undefined) [Metoprolol tartrate] | 10.9 |
| CN[C@H]1CC[C@@H](c2ccc(Cl)c(Cl)c2)c2ccccc21 [Sertraline hydrochloride] | -9.96 |
| OC(CNCC(O)C1CCc2cc(F)ccc2O1)C1CCc2cc(F)ccc2O1 (centres undefined) [Nebivolol hydrochloride] | -16.6 |
| Cc1cccc(C)c1OCC(C)N (centres undefined) [Mexiletine hydrochloride] | 7.61 |
| NC(=O)c1ncn([C@@H]2O[C@H](CO)[C@@H](O)[C@H]2O)n1 [Ribavirin] | 9.25 |
| CCOC(=O)C1=C(COCCN)NC(C)=C(C(=O)OC)C1c1ccccc1Cl (centres undefined) [Amlodipine besylate] | 6.74 |
| OCCN1C[C@H](O)[C@@H](O)[C@H](O)[C@H]1CO [Miglitol] | 5.95 |
| CNC(=O)c1cc(Oc2ccc(NC(=O)Nc3ccc(Cl)c(C(F)(F)F)c3)cc2)ccn1 [Sorafenib] | -18.5 |
| OCc1cc(C(O)CNCCCCCCOCCCCc2ccccc2)ccc1O (centres undefined) [Salmeterol xinafoate] | -3.67 |
| COc1cccc2c1C(=O)c1c(O)c3c(c(O)c1C2=O)C[C@@](O)(C(=O)CO)C[C@@H]3O[C@H]1C[C@H](N)[C@H](O)[C@H](C)O1 [Doxorubicin hydrochloride] | 3.86 |
| N#Cc1ccc(C(c2ccc(C#N)cc2)n2cncn2)cc1 [Letrozole] | 2.11 |
| CCOC(=O)C1=C(C)NC(C)=C(C(=O)OC)C1c1cccc(Cl)c1Cl (centres undefined) [Felodipine] | -5.26 |
| CCOc1ccccc1OCCN[C@H](C)Cc1ccc(OC)c(S(N)(=O)=O)c1 [Tamsulosin hydrochloride] | 2.91 |

Tested on: Danio rerio larvae (5 dpf)
Test: optomotor response to green moving lines, difference vs DMSO (percentage points (treated minus DMSO)); higher = more of the behaviour than the DMSO vehicle control
Settings: 10 µM; exposure time: 3 h pre-incubation + 3 h imaging
Procedure, shortened: as §1

| SMILES | optomotor response to green moving lines |
| --- | --- |
| CCCCC1=NC2(CCCC2)C(=O)N1Cc1ccc(-c2ccccc2-c2nnn[nH]2)cc1 [Irbesartan] | -19 |
| C#CCN[C@@H]1CCc2ccccc21 [Rasagiline mesylate] | -10.1 |
| CCOc1cc(CC(=O)N[C@@H](CC(C)C)c2ccccc2N2CCCCC2)ccc1C(=O)O [Repaglinide] | 4.27 |
| CCOC(=O)[C@H](CCc1ccccc1)N[C@H]1CCc2ccccc2N(CC(=O)O)C1=O [Benazepril hydrochloride] | 11.6 |
| N[C@@H]1[C@H]2CN(c3nc4c(cc3F)c(=O)c(C(=O)O)cn4-c3ccc(F)cc3F)C[C@@H]12 [Trovafloxacin mesylate] | -4.23 |
| O=C1CCc2ccc(OCCCCN3CCN(c4cccc(Cl)c4Cl)CC3)cc2N1 [Aripiprazole] | -2.87 |
| COc1ccc(C[C@@H](C)NC[C@H](O)c2ccc(O)c(NC=O)c2)cc1 [Arformoterol tartrate] | 0.317 |
| CNC(=O)c1ccccc1Sc1ccc2c(/C=C/c3ccccn3)n[nH]c2c1 [Axitinib] | 2.99 |
| O=c1[nH]c(=O)n([C@H]2C[C@H](O)[C@@H](CO)O2)cc1C(F)(F)F [Trifluorothymidine] | 6.4 |
| O=C(O)c1cc(/N=N/c2ccc(S(=O)(=O)Nc3ccccn3)cc2)ccc1O [Sulfasalazine] | 0.416 |
| COc1cc(Nc2c(C#N)cnc3cc(OCCCN4CCN(C)CC4)c(OC)cc23)c(Cl)cc1Cl [Bosutinib] | 2.65 |
| CC(C)(C(=O)c1cccnc1)c1cccnc1 [Metyrapone] | -5.18 |
| CC#C[C@]1(O)CC[C@H]2[C@@H]3CCC4=CC(=O)CCC4=C3[C@@H](c3ccc(N(C)C)cc3)C[C@@]21C [Mifepristone] | 11 |
| Cc1ccsc1C(=CCCN1CCC[C@@H](C(=O)O)C1)c1sccc1C [Tiagabine hydrochloride] | 8.59 |
| Nc1ncn([C@@H]2O[C@H](CO)[C@@H](O)[C@H]2O)c(=O)n1 [5-Azacytidine] | 1.33 |
| CC(CCc1ccc(O)cc1)NCCc1ccc(O)c(O)c1 (centres undefined) [Dobutamine hydrochloride] | 4.26 |
| COc1ccc(-c2ccc3cc(C(=O)O)ccc3c2)cc1C12CC3CC(CC(C3)C1)C2 [Adapalene] | -2.82 |
| COc1cc(N)c(Cl)cc1C(=O)NC1CCN(CCCOc2ccc(F)cc2)CC1OC (centres undefined) [Cisapride] | 5.81 |
